According to PubChem BioAssay AID602162 (NMMLSC, 2011):
Screen size: about 360,000 compounds; about 690 (0.19%) were called active.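 How the source made its calls: active means fluorescence ratio to DMSO below 75%, the collection mean minus 3 SD; inconclusive means too few cells collected in the well; inactive means the rest.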 The list comes from a sample in which actives are over-represented; it also holds similar structures and randomly drawn compounds.

Each compound was assayed against ATP-binding cassette sub-family B member 6 (Homo sapiens) (UniProt Q9NP58) (assay: blockers of ABCB6-driven porphyrin uptake – K562-ABCB6 cells, flow cytometry, MLPCN library, primary screen (AID 602162;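 further: signal is porphyrin accumulated inside mitochondria; 100% equals median channel fluorescence of DMSO control wells; lower ratio means ABCB6 inhibition with less porphyrin fluorescence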)). Settings: K562-ABCB6 porphyrin accumulation, 1 h, at 10 µM, active compounds read low.
Chain of ATP-binding cassette sub-family B member 6 (Homo sapiens) (Q9NP58 whole entry, looked up): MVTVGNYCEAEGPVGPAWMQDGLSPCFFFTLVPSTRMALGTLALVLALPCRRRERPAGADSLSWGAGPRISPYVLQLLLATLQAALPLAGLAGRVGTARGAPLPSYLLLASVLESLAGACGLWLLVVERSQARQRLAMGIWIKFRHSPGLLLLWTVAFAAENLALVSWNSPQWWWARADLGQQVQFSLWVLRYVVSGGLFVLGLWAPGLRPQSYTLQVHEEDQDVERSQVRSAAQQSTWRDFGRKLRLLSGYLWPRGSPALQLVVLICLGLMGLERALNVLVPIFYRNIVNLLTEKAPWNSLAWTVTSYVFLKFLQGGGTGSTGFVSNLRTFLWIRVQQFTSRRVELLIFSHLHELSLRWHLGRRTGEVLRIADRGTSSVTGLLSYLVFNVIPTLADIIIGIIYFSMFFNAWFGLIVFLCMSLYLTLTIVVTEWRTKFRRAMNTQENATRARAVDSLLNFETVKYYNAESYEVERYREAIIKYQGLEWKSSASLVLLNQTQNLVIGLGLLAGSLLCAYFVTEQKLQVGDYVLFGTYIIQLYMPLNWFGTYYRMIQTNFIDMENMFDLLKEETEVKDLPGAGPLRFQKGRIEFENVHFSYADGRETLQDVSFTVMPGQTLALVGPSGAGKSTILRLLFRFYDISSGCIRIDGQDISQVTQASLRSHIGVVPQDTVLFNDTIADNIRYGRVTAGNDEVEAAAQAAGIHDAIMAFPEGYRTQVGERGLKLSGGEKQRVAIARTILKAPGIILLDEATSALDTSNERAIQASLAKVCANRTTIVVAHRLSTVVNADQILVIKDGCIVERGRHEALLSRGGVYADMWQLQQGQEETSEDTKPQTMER

Fluorescence ratio to DMSO, active:
CCCOC(=O)C1=C(C)NC2=C(C(=O)C(C(=O)OC)C(C)C2)C1c1ccc(N(C)C)cc1 (stereo not given) 72%
Cc1ccc(Cl)cc1N1CCN(C(=O)c2cccc3c(=O)c(C)c(-c4ccccc4)oc23)CC1 73%
Cc1ccc2nc3c(cc(C(=O)NCCc4ccccc4)c(=N)n3CC3CCCO3)c(=O)n2c1 (stereo not given) 66%
CCOc1ccc(NC(=O)CC2NCCNC2=O)cc1 (stereo not given) 73%
COc1ccccc1C(=O)C(O)c1ccccc1OC (stereo not given) 73%
O=C(NCCSc1ncc(-c2ccccc2)[nH]1)c1ccco1 74%
C=CCn1c(SCC(=O)NCc2ccccc2)nnc1-c1cc(Br)ccc1O 53%
CC(C(=O)Nc1ccc(F)c(F)c1F)N1CCCCCC1 (stereo not given) 74%
Cc1cccc(CS(=O)(=O)c2ncc(Cl)c(C(=O)Nc3ccc(F)cc3)n2)c1 44%
O=C(Nn1cnc2ccccc2c1=O)c1ccc(F)cc1Cl 26%
COc1ccc(CCNC2=C(Cl)C(=O)N(Cc3ccccc3)C2=O)cc1OC 73%
CC(C)C(=O)NCC(c1cccs1)S(=O)(=O)c1ccc(F)cc1 (stereo not given) 11%
Cc1nn(-c2ccccc2)c(C)c1C(=O)OCC(=O)NC(=O)NC1CCCCC1 74%
Cc1cc(C(=O)CSc2nc(N)cc(=O)[nH]2)c(C)n1-c1cccc(F)c1 72%
COc1ccc(NC(=O)/C(Cl)=C(/Cl)S(=O)Cc2ccc(C)cc2)cn1 (stereo not given) 19%

Fluorescence ratio to DMSO, inactive:
Cc1ccc2c(C)c(C(=O)N(C)Cc3ccncn3)oc2c1C 96%
O=C1OC(Oc2ccc(Br)cc2)(c2ccccc2)c2ccccc21 (stereo not given) 93%
O=C(Nc1ccc(F)cc1)Nc1nnc([C@H]2C[C@H](O)[C@@H](CO)O2)s1 104%
CCc1ccc(-c2cc(C(=O)NN3CCN(C)CC3)c3ccccc3n2)cc1 99%
Cc1ccc(CNC(=O)c2ccc(CS(=O)Cc3cccc(Cl)c3)o2)cc1 (stereo not given) 102%
CCOc1ccc(S(=O)(=O)NCCC(=O)N2CCCCCCC2)cc1 98%
CCOc1ccc(NC(=O)CCC(=O)NNC(=O)NC2CCCCC2)cc1 98%
COc1ccc(/C=C(\NC(=O)c2ccc(OCC(C)C)cc2)C(=O)OCc2ccco2)cc1 100%
CC(CC(=O)Nc1ccccc1)n1ccnc1 (stereo not given) 96%
CCOc1cc(/C=C2/N=C(c3ccc(C(C)(C)C)cc3)OC2=O)cc(Cl)c1OS(C)(=O)=O 102%
CN(CC(=O)Nc1ccc(F)cc1)CC(=O)Nc1ccc(Cl)c(S(=O)(=O)N2CCOCC2)c1 100%
COc1ccccc1N1CCN(C(=O)CCS(=O)(=O)c2ccc3c(c2)NC(=O)C(C)S3)CC1 (stereo not given) 102%
ON=C1/C(=N\O)CC2(C/C1=N/O)OCCO2 103%
O=C(COC(=O)c1cccc(Cl)c1Cl)NC1CCCCCC1 93%
CCC(=O)Nc1cccc(NC(=O)CSc2nnc(-c3ccc(NS(C)(=O)=O)cc3)n2C)c1 103%
Cc1cccc(N2CCN(C(=O)c3cnn4c(C(F)F)cc(-c5ccccc5)nc34)CC2)c1C 97%
O=C(c1cccc(S(=O)(=O)N2CCCC2)c1)N(Cc1ccco1)C1CCS(=O)(=O)C1 (stereo not given) 97%
CC1Sc2ccc(S(=O)(=O)CCC(=O)NCc3ccccc3Cl)cc2NC1=O (stereo not given) 93%
CCOC(=O)CSc1nc(N2CCOCC2)c2c(c1C#N)CC(C(C)C)OC2 (stereo not given) 97%
COc1ccccc1S(=O)(=O)NCc1ccc(C(=O)N(C)Cc2ccc(F)cc2)cc1 92%
COc1cccc(NC(=O)CS(=O)(=O)c2cn(CC(=O)N3CCOCC3)c3ccccc23)c1 97%
CSC1=NN(c2ccccc2)CN(c2ccccc2)N1C 98%
COc1cc([N+](=O)[O-])ccc1NC(=S)N1CCN(c2ccccn2)CC1 98%
CN(CC(=O)NC(=O)Nc1ccccc1F)Cc1ccccc1 97%
CCOc1ccc(C(=O)COC(=O)c2ccc(-n3cnnn3)cc2)cc1 101%
Cc1nccn1-c1ccc(NC(=O)[C@H]2O[C@@H](n3ccc(=O)[nH]c3=O)[C@H](O)[C@@H]2O)cc1 99%
N#CCCN1CCN(S(=O)(=O)c2ccc(S(=O)(=O)NC3CCCCC3)cc2)CC1 96%
Cc1cccc(C)c1NC(=O)Nc1ccccc1-n1ccnc1 96%
COc1ccc(CCNS(=O)(=O)c2ccc(Cl)s2)cc1OC 88%
Fc1ccccc1OCCSc1nc2ccccc2o1 89%
COC(=O)c1ccc2nc(C3CCCCC3)c(Cc3cccc(F)c3)n2c1 107%
COc1ccc(CNC(=O)COC(=O)c2c(C)nn(-c3ccccc3)c2C)cc1OC 98%
COc1cccc(N(CC(=O)NCCSc2ccccn2)S(C)(=O)=O)c1 99%
COc1cc(NS(=O)(=O)c2ccc(NC(=O)c3ccc(S(=O)(=O)N4CCCCC4)cc3)cc2)ncn1 102%
NC(=O)c1ncc(C(F)(F)F)cc1Oc1ccc(F)cc1 91%
CCCCc1nc2ccc(F)cc2cc1C 95%
COc1ccc(C(=O)OCC(=O)c2ccc(Cl)s2)c(OC)c1OC 101%
Cc1cccc(C(=O)NCc2nnc(SC(C)C(=O)Nc3nnc(C)s3)n2C)c1 (stereo not given) 101%
CC1CCCCC1NC(=O)NC(=O)COC(=O)C1=NN(c2ccccc2)C(=O)CC1 (stereo not given) 102%
CCOC(=O)Cc1csc(NC(=O)CN(C)S(=O)(=O)c2ccc3c(c2)CCC(=O)N3)n1 98%
O=C(Cn1cnc2ccccc2c1=O)NNC(=O)c1ccccc1F 97%
CC1(C)O[C@H]2CC(=O)OCC23[C@H]2CC[C@@]4(C)[C@H](c5ccoc5)OC(=O)[C@H]5O[C@]54[C@]2(C)C(=O)C[C@@H]13 (stereo not given in full) 100%
COc1cc(CN2CCCC(C(=O)c3ccc(SC)cc3)C2)cc(Cl)c1O (stereo not given) 96%
CCCn1c(O)c(CN2CCCC(C)C2)c(C)c(C#N)c1=O (stereo not given) 96%
CCC(=O)N1c2ccccc2NC2=C(C(=O)CCC2)C1c1ccco1 (stereo not given) 101%
O=C1COc2ccc(S(=O)(=O)NCCc3ccc(Cl)cc3)cc2N1 93%
Cc1cccc(C)c1NC(=O)COC(=O)c1c(C)nn(-c2ccccc2)c1C 100%
Cc1ccccc1OC(=O)Cn1c(C(F)(F)F)nc2ccccc21 93%
CCOc1ccc2[nH]c3nc(SCC(=O)NC4CCCC4)nnc3c2c1 96%
CC1(C(=O)Nc2ccc3c(c2)OCCO3)CCN1C(=O)Cc1cc(F)ccc1F (stereo not given) 100%
C/C(CCc1ccccc1)=N\NC(=O)c1ccc(CN2CCOCC2)cc1 97%
C=CCN1CC(C)/C(=N\O)CC1C (stereo not given) 88%
O=C(O)c1ccn(COc2ccc(Br)cc2)n1 95%
CC(C(=O)Nc1ccccc1-c1ccccc1)N1CCOCC1 (stereo not given) 104%
O=C1C=C(c2cccc(Br)c2)C[C@@H](c2ccc(F)cc2)C1 101%
O=C(CN1C(=O)NC2(CCCC2)C1=O)Nc1ccc(F)c(F)c1F 104%
COc1ccc(CNC(=O)CN2C(=O)NC3(CCCc4sccc43)C2=O)cc1 (stereo not given) 93%
O=C(NCCS(=O)(=O)N1CCN(c2ccccc2)CC1)c1ccco1 98%
Cc1cccc(C(=O)Nc2ccc(Oc3cnccn3)cc2)c1 98%
N#Cc1cccc(NC(=O)C2CCCN(C(=O)c3ccc(Cl)cc3)C2)c1 (stereo not given) 104%
Cc1ccc2[nH]c3c(=O)n(CC(=O)NCCc4ccc(Cl)cc4)ncc3c2c1 96%
CCC1OC(C2CC2)CC2=C1C(=O)OC(C)(C)O2 (stereo not given) 97%
O=C(CSc1nnc(SCc2ccc(Cl)cc2)s1)N/N=C/c1ccccc1Cl 115%
COc1ccccc1NC(=O)c1ccc(N2CC3CC(C2)c2cccc(=O)n2C3)c(NC(=O)c2cccnc2)c1 (stereo not given) 100%
COc1ccc(-c2c(NC(=O)c3ccco3)oc3ccc(Cl)cc3c2=O)cc1 97%
CC1CCN(S(=O)(=O)c2nnc(NC(=O)COc3ccccc3F)s2)CC1 100%
Cc1ccc(S(=O)(=O)N2C[C@@H]3CCCC[C@@H]3[C@@H](C)[C@H]2c2cn(Cc3ccccc3)c3ccc(F)cc23)cc1 97%
COC(=O)c1ccc(CSc2ccc(S(=O)(=O)N3CCCCC3)cn2)cc1 100%
CC(C)(C)n1cnnc1Sc1ccc([N+](=O)[O-])cn1 101%
O=C(CSc1nc2ncccc2[nH]1)Nc1ccc2c(c1)OCCO2 103%
O=S(=O)(NCCS(=O)(=O)N1CCN(c2ccccc2)CC1)c1ccc(F)cc1 95%
COc1ccccc1C(=O)c1ccccc1C(=O)c1ccccc1 102%
O=C(Nc1ccccc1C(=O)N1CCCCCC1)c1ccccc1Cl 99%
O=C(CC(c1ccccc1)c1cc(Cl)ccc1O)NCCN1CCOCC1 (stereo not given) 91%
O=C(Cc1ccc([N+](=O)[O-])cc1)NCCS(=O)(=O)N1CCN(c2ccccc2)CC1 107%
CCOC(=O)[C@]12CCC=C1N(Cc1ccco1)C(=O)[C@H](CC(=O)NCc1cccc(C(F)(F)F)c1)C2 107%
Cc1sc2ncn(CC(=O)NCCCC(=O)N(C)Cc3ccccc3)c(=O)c2c1C 97%
OCCC1CN(Cc2cccc(O)c2)CCN1CCc1ccccc1 (stereo not given) 93%
Cn1c(=O)c2cc(NC(=O)NCCc3cccs3)ccc2n1Cc1cccc(C(F)(F)F)c1 100%
O=C(COc1ccccc1)Nc1cc2c3c(c1)CC(=O)N3CCC2 102%
